# Data reported in the supplement of paper PMC10849652.
# Targets with a hit are over-represented here; the source holds about 8,800 in all. About 0.5% of all pairs of compound and target were hits. Values without a mark were called inactive.
# Legend:
# Assay in all cases: log2 fold change, soluble protein after heating vs DMSO (PISA); higher = thermal stabilisation; K562 lysate, 10 uM; active = over 0.2 and 3.5 SD of the protein, either way, in both replicates (recomputed)
# erlotinib = compound: C#Cc1cccc(Nc2ncnc3cc(OCCOC)c(OCCOC)cc23)c1 [erlotinib]
# Method in brief: (§1)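 Soluble protein was defined as the supernatant remaining after 21,000xg for 90 min, following pooling of heated aliquots and adjustment to 0.5% NP-40 at 4°C. Before that, crude K562 extract at 1 mg/mL protein in PBS pH 7.4 with 1 mM MgCl2 was treated with 10 μM compound for 30 min and heated for 3 min across 48°C-58°C. Quantification used TMTpro 16plex LC-MS/MS with channel sums equalised, and values are log-two fold changes in thermal stability relative to solvent controls from duplicates.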
# [1] = compound: C/C(=N\NC(=O)C1=CC(=CC=C1)S(=O)(=O)N2CCOCC2)/C3=C(C=CC(=C3)Cl)O
# Method in brief: as §1
# [2] = compound: C1=CC(=CC=C1C2=NC3=C(N2)C=C(C=C3)C(=O)N)OC4=CC=C(C=C4)Cl
# Method in brief: as §1
# [3] = compound: C1=CC2=C(C=CC(=C2)/C=C\3/C(=O)NC(=NCC4=CC=CS4)S3)N=C1
# Method in brief: as §1
# [4] = compound: C1=CC2=NC=CN=C2C=C1/C=C/3\C(=O)NC(=O)S3
# Method in brief: as §1
# [5] = compound: C1=CC=C(C=C1)C2=NC(=C(N2)C3=CC=NC=C3)C4=CC(=C(C=C4)Cl)O
# Method in brief: as §1
# [6] = compound: C1=CC=C2C(=C1)C3=NNC4=CC=CC(=C43)C2=O
# Method in brief: as §1
# [7] = compound: C1CCN(C1)C(=O)NC2=CC=CC(=C2)NC3=NC=C(C(=N3)NCCC4=CN=CN4)Br
# Method in brief: as §1
# [8] = compound: C1CN(CCC1(CC2=CC=C(C=C2)Cl)N)C3=NC=NC4=C3C=CN4
# Method in brief: as §1
# IRAK-1-4 Inhibitor I = compound: C1COCCN1CCN2C3=CC=CC=C3N=C2NC(=O)C4=CC(=CC=C4)[N+](=O)[O-] [IRAK-1-4 Inhibitor I]
# Method in brief: as §1
# ibrutinib = compound: C=CC(=O)N1CCC[C@@H](n2nc(-c3ccc(Oc4ccccc4)cc3)c3c(N)ncnc32)C1 [ibrutinib]
# Method in brief: as §1
# [9] = compound: CC(=O)c1cnc2ccc(-c3cc(Cl)c(O)c(Cl)c3)nc2c1N[C@H]1CC[C@H](CN(C)C)CC1
# Method in brief: as §1
# ralimetinib = compound: CC(C)(C)Cn1c(N)nc2ccc(-c3[nH]c(C(C)(C)C)nc3-c3ccc(F)cc3)nc21 [ralimetinib]
# Method in brief: as §1
# [10] = compound: CC(C)(O)CC(=O)NCCn1ccc2ncnc(Nc3ccc(Oc4cccc(C(F)(F)F)c4)c(Cl)c3)c21
# Method in brief: as §1
# [11] = compound: CC(C)C1=C2N=C(C=C(N2N=C1)NCC3=CC=CC=C3)NCCCCCCN
# Method in brief: as §1
# [12] = compound: CC1=C(C(CC(=O)N1)C2=CC=C(C=C2)C(F)(F)F)C(=O)NC3=C(C=C4C(=C3)C=NN4)F
# Method in brief: as §1
# [13] = compound: CC1=C(C2=C(C=C1)C(=O)C3=CC=CC=C3N2CCCN)C
# Method in brief: as §1
# [14] = compound: CC1=C(C=C(C=C1)NC(=O)C2=CC(=CC=C2)C(C)(C)C#N)NC3=CC4=C(C=C3)N=CN(C4=O)C
# Method in brief: as §1
# [15] = compound: CC1=C(C=C(C=C1)NC(=O)C2=CC(=CC=C2)N(C)C)NC(=O)C3=CC=C(C=C3)O
# Method in brief: as §1
# [16] = compound: CC1=CC=C(C=C1)SC2=C3C=C(SC3=CN=C2)C(=O)N
# Method in brief: as §1
# Chain of UniProt Q13242 (Q13242 whole entry, looked up): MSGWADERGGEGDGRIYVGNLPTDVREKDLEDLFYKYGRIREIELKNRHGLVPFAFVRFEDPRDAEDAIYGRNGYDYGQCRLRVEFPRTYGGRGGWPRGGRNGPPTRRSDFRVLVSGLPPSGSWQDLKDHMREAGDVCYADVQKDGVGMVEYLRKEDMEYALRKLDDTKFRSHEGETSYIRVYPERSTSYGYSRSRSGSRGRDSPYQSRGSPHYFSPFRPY
# Chain of UniProt Q9UJC5 (Q9UJC5 whole entry, looked up): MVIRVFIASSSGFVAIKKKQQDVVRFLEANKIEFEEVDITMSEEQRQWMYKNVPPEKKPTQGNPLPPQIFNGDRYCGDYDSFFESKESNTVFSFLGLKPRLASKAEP
# Chain of UniProt Q6KCM7 (Q6KCM7 whole entry, looked up): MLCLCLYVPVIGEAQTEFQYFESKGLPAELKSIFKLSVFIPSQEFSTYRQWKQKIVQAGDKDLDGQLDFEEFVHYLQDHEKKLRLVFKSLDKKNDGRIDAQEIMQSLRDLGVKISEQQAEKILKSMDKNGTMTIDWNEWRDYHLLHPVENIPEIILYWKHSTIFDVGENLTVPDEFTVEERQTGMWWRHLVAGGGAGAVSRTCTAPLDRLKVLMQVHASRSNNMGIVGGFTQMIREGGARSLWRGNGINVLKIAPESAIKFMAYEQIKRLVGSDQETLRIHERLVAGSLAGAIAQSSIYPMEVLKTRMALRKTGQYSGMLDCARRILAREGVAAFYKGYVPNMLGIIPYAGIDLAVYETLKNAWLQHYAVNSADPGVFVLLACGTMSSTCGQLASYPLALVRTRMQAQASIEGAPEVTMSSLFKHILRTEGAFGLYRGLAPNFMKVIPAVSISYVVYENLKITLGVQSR
# Chain of UniProt P53814 (P53814 whole entry, looked up): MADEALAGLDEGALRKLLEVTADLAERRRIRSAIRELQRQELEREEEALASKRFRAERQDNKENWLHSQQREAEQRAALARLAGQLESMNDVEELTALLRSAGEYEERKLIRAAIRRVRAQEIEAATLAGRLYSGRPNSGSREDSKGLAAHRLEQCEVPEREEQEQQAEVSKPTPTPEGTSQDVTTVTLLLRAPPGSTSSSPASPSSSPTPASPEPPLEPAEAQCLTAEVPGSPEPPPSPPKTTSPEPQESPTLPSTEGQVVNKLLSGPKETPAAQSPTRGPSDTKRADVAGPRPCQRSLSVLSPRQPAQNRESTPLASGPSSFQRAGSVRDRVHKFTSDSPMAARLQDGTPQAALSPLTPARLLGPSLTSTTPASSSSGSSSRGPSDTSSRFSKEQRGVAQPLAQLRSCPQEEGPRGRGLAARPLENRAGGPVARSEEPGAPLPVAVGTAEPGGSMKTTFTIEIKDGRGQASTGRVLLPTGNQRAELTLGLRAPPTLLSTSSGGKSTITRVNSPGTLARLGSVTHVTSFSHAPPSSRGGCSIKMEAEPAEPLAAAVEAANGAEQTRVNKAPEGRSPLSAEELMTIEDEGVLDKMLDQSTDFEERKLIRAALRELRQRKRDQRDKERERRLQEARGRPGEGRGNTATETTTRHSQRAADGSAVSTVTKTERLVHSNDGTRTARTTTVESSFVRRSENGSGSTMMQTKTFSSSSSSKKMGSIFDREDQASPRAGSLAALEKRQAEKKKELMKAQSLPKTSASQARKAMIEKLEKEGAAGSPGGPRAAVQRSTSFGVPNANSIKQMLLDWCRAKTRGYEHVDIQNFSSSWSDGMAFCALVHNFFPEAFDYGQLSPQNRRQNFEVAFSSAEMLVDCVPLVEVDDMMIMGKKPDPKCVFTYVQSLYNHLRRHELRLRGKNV
# Chain of UniProt P35270 (P35270 whole entry, looked up): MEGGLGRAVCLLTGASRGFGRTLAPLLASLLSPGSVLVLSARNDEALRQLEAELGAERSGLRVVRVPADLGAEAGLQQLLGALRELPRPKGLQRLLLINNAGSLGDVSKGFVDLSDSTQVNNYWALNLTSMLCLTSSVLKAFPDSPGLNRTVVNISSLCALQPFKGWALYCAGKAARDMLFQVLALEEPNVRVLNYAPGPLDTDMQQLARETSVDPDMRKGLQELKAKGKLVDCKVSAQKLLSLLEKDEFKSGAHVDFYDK
# Chain of UniProt Q6P1M0 (Q6P1M0 whole entry, looked up): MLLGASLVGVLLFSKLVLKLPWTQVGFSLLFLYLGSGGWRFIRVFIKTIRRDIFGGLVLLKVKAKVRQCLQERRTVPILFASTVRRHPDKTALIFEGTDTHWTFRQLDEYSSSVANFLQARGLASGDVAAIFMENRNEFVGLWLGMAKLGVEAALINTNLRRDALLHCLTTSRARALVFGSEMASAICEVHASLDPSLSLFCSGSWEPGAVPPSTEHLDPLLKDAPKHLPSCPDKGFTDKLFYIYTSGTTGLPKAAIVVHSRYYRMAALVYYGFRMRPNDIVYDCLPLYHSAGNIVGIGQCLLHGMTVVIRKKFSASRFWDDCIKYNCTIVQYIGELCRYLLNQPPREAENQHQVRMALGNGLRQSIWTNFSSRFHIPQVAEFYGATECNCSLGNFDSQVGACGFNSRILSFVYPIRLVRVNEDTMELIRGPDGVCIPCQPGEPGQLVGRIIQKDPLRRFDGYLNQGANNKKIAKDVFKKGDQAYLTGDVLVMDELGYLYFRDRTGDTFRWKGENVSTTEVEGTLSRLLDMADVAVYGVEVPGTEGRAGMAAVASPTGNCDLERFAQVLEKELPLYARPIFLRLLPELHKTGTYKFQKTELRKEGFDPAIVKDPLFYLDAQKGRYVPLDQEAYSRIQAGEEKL
# Chain of UniProt Q9NTJ3 (Q9NTJ3 whole entry, looked up): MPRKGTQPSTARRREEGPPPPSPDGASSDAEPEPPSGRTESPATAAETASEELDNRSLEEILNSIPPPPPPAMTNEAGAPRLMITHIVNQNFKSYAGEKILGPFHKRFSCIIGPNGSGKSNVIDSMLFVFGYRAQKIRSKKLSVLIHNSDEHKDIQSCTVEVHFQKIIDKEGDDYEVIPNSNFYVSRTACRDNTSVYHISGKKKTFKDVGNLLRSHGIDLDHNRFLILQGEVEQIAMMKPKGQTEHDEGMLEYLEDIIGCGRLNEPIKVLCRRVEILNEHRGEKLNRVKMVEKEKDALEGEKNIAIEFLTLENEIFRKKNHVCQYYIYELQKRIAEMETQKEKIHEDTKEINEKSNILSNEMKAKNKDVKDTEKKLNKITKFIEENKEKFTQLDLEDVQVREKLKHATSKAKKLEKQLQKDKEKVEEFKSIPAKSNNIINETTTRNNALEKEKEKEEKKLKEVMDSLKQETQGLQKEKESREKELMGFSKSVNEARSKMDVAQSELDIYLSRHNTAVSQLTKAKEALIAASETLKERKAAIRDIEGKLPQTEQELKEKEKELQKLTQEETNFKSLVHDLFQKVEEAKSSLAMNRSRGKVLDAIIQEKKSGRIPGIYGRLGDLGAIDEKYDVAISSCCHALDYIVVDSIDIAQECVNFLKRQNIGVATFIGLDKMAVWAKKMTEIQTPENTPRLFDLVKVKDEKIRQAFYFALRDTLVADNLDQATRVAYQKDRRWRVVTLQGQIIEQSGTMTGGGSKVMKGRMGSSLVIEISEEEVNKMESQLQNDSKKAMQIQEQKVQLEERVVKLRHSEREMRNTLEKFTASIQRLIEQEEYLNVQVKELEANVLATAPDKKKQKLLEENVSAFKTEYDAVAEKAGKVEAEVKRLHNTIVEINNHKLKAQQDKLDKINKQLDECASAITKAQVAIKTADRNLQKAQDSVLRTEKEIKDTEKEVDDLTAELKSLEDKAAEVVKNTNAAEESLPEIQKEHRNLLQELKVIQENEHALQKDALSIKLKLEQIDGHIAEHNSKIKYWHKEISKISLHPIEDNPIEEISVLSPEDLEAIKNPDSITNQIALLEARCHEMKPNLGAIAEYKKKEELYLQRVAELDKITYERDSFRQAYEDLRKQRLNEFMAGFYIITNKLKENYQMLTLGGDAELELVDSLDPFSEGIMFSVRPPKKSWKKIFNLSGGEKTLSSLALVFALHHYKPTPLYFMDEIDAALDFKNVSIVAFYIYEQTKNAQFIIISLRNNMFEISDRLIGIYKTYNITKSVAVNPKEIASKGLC
# Chain of UniProt P62316 (P62316 whole entry, looked up): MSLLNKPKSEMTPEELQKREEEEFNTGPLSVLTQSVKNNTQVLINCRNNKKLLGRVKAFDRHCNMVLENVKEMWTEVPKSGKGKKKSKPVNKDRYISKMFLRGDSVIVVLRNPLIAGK
# Chain of UniProt P62306 (P62306 whole entry, looked up): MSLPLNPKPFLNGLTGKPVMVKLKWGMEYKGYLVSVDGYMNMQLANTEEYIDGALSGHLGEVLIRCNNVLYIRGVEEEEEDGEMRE
# Chain of UniProt P08047 (P08047 whole entry, looked up): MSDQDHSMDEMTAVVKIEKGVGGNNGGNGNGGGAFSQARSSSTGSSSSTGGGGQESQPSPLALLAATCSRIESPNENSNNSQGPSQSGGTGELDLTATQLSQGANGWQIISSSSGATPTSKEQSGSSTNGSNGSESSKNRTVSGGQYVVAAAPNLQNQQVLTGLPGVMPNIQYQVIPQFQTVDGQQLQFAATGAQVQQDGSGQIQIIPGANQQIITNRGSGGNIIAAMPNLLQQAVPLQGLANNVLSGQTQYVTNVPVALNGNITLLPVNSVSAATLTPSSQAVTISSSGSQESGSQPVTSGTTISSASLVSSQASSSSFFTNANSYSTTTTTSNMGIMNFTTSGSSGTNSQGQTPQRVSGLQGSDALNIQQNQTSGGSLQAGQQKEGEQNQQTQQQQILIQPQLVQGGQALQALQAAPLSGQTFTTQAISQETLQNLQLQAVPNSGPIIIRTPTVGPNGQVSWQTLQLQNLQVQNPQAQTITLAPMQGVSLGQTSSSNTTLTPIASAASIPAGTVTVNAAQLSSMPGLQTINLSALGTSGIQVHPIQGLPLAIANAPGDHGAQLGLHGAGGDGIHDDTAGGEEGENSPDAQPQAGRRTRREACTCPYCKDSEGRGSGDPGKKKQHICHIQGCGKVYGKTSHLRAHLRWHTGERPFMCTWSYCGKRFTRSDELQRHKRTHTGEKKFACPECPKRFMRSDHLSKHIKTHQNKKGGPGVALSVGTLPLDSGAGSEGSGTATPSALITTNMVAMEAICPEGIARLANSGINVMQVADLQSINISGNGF
Target,log2 fold change (erlotinib),log2 fold change [1],log2 fold change [2],log2 fold change [3],log2 fold change [4],log2 fold change [5],log2 fold change [6],log2 fold change [7],log2 fold change [8],log2 fold change (IRAK-1-4 Inhibitor I),log2 fold change (ibrutinib),log2 fold change [9],log2 fold change (ralimetinib),log2 fold change [10],log2 fold change [11],log2 fold change [12],log2 fold change [13],log2 fold change [14],log2 fold change [15],log2 fold change [16]
SNRPD2 (UniProt P62316),0.019,0.005,0.058,-0.004,-0.018,-0.001,-0.035,0.004,-0.008,0.004,-0.028,-0.033,-0.018,-0.041,0.007,-0.011,0.016,0.01,0.015,-0.005
SMN1 (UniProt Q16637),0.038,0.009,0.042,-0.075,-0.055,0.096,-0.068,-0.046,-0.104,0.02,-0.085,-0.028,0.01,-0.01,0.002,0.001,-0.018,0.018,0.137,-0.045
SMC4 (UniProt Q9NTJ3),-0.006,-0.018,-0.007,0,-0.026,0,-0.046,-0.015,-0.014,-0.009,-0.002,-0.005,-0.015,-0.012,-0.009,-0.006,0.002,-0.016,0.023,0.013
SLC27A4 (UniProt Q6P1M0),0.022,0.01,-0.023,0.052,0.063,-0.009,0.041,0.015,0.084,-0.003,-0.004,0.029,0.009,-0.027,0.049,0.077,-0.042,-0.051,0.028,0.003
STK39 (UniProt Q9UEW8),0.006,0.08,-0.001,-0.014,-0.03,0,-0.133,-0.004,-0.013,-0.003,-0.114,0.011,0.012,-0.041,-0.015,0.007,-0.045,-0.02,0.037,-0.019
SH3BGRL2 (UniProt Q9UJC5),0.007,-0.109,0.035,0.045,-0.049,0.01,0.018,-0.087,0.034,0.007,-0.014,0.027,0.006,-0.014,0.035,0.03,-0.004,0.036,-0.072,0.053
"SNX6, A0A0A0MRI2",0.012,0.056,-0.029,0.04,-0.028,0.013,-0.073,0.024,-0.047,-0.013,-0.034,0,-0.005,-0.03,-0.011,-0.032,-0.001,0.018,0.039,-0.004
SPR (UniProt P35270),-0.027,0.014,-0.021,0.056,0.049,1.04 (active),0.013,0.008,-0.041,0.049,0.027,0.293,0.024,0,-0.048,-0.051,-0.038,-0.046,-0.028,0.023
SMTN isoform 6 (UniProt P53814),-0.033,0.081,-0.01,0.035,0.006,0.021,0.005,-0.018,0.015,0.058,-0.03,-0.072,-0.02,-0.004,-0.009,0.074,-0.013,0.054,0.05,0.135
SRSF9 (UniProt Q13242),0.027,0.263 (active),0.007,0.077,0.052,-0.01,0.097,0.072,0.007,0.012,-0.009,-0.009,0.001,-0.031,-0.031,-0.019,-0.089,0.047,-0.028,-0.007
SP1 (UniProt P08047),-0.012,-0.04,0.053,0.093,-0.047,0.007,0.04,0.004,0.013,0.034,0.04,0.017,-0.018,-0.049,-0.103,-0.013,0.061,0.22,0.017,-0.027
SLC25A25 isoform 3 (UniProt Q6KCM7),-0.029,0.054,-0.038,0.039,-0.003,-0.027,0.01,0.011,-0.026,-0.041,-0.015,-0.028,0.011,0.021,0.018,0.022,-0.036,0.017,-0.012,0.034
SMARCAD1 isoform 2 (UniProt Q9H4L7),0,0.022,-0.039,0.023,-0.019,0.041,-0.052,-0.051,0.003,-0.006,0.006,-0.021,0.022,-0.016,0.007,0.008,0.012,0.021,0.014,-0.022
SH3BP5L (UniProt Q7L8J4),0.001,-0.156,0.004,-0.058,-0.032,0.003,0.065,-0.019,0,0,0.007,0.013,-0.024,-0.035,0.032,0.009,-0.02,0.021,-0.017,-0.045
SHC1 isoform 6 (UniProt P29353),0.029,-0.024,0.05,0.035,0.04,0.011,-0.043,-0.005,0.001,0.012,0.053,-0.007,-0.02,-0.041,-0.007,-0.016,-0.006,-0.004,0.002,-0.008
SNRPF (UniProt P62306),-0.029,-0.07,0.081,-0.017,-0.065,0.028,-0.034,-0.018,0.001,0.007,-0.027,-0.013,-0.024,-0.072,-0.004,0.015,-0.137,0.018,0.028,-0.082
